# Laboratory results published in PubChem BioAssay.
# Unmarked numbers belong to inactive results. For part of these data: Entries with a potency or affinity are not part of this list. The source made the active and inactive calls. Unless noted, the rule behind the calls is not given here.
# Assays:
# [1] = antimalarial activity against Dd2 strain (AID 2302;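 active = growth inhibition above 50% at the single 2 µM test dose, taken to imply half-maximal potency below 2 µM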;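 note: 0% = DMSO untreated growth and 100% = chloroquine plus artemisinin killed control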); settings: P. falciparum Dd2 in RBCs, LDH growth readout, 72 h; at 2 µM; stronger effect = higher value
# [2] = HepG2 cytotoxicity, primary screen, cytotoxicity control for P. falciparum antimalarial project, cell-based, ATP luminescence (AID 2303;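 active = inhibition above 50%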;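 note: 0% = DMSO wells and 100% = digitonin-killed cells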); settings: HepG2 viability, 24-48 h, at 10 µM, stronger effect = higher value
# [3] = target: L-lactate dehydrogenase (Plasmodium falciparum (isolate CDC / Honduras)) (UniProt Q27743); assay: PfLDH activity inhibition – cell lysate, 3D7 strain, counter-screen for P. falciparum growth inhibition project (AID 2304);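 note: 0% = vehicle and 100% = reference inhibitor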; settings: P. falciparum 3D7 crude extract, LDH APAD/NBT absorbance; at 2 µM; stronger effect = higher value
# [4] = inhibition of 3D7 malaria parasite growth – strain 3D7 (AID 2306);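 note: 0% = DMSO wells and 100% = chloroquine plus artemisinin control wells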; settings: P. falciparum 3D7 erythrocytic growth, LDH absorbance, 72 h; at 2 µM; stronger effect = higher value
# [5] = target: Calcium-dependent protein kinase 1 (Plasmodium falciparum (isolate 3D7)) (UniProt P62344); assay: PfCDPK1 kinase inhibitors, biochemical, TCAMS library (AID 1159585; cut-off not given, nearly all actives have IC50 up to about 0.98 µM;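 note: inhibitors leave more ATP so luminescence rises with inhibition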); settings: recombinant PfCDPK1, Kinase-Glo ATP depletion luminescence
# [6] = target: Plasmodium falciparum protein kinase 6 (PK6, PF3D7_1337100) (UniProt Q8IDW1); assay: PfPK6 kinase inhibitors, biochemical, TCAMS library (AID 1159586); settings: recombinant PfPK6, Kinase-Glo ATP depletion luminescence
# [7] = target: Protein kinase 7 (PK7), Plasmodium falciparum 3D7 (PF3D7_0213400) (UniProt Q7YTF7); assay: inhibition of Plasmodium PK7 catalytic activity – biochemical, TCAMS antimalarial set, Kinase-Glo luminescence (AID 1159587); settings: recombinant PfPK7, Kinase-Glo ATP depletion luminescence
# [8] = target: Calcium-dependent protein kinase 4 (Plasmodium falciparum (isolate 3D7)) (UniProt Q8IBS5); assay: PfCDPK4 kinase inhibitors, biochemical, TCAMS library (AID 1159588; cut-off not given, nearly all actives have IC50 up to about 0.91 µM); settings: recombinant PfCDPK4, Kinase-Glo ATP depletion luminescence
# Sequence of Calcium-dependent protein kinase 4 (Plasmodium falciparum (isolate 3D7)) (Q8IBS5 whole entry, looked up): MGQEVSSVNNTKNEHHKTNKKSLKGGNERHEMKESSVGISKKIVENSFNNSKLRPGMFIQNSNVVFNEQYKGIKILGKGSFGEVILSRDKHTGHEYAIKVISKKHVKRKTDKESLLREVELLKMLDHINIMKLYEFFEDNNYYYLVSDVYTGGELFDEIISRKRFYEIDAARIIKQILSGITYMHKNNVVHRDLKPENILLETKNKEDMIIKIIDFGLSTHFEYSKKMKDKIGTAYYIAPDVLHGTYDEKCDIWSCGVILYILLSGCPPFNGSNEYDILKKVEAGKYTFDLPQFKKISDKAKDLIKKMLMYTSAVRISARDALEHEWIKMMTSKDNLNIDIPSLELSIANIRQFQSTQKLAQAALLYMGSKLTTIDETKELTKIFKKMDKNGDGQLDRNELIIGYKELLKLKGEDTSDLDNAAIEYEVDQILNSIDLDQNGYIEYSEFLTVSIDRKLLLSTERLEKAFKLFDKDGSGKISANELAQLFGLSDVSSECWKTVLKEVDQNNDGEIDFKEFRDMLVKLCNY
# Sequence of Calcium-dependent protein kinase 1 (Plasmodium falciparum (isolate 3D7)) (P62344 whole entry, looked up): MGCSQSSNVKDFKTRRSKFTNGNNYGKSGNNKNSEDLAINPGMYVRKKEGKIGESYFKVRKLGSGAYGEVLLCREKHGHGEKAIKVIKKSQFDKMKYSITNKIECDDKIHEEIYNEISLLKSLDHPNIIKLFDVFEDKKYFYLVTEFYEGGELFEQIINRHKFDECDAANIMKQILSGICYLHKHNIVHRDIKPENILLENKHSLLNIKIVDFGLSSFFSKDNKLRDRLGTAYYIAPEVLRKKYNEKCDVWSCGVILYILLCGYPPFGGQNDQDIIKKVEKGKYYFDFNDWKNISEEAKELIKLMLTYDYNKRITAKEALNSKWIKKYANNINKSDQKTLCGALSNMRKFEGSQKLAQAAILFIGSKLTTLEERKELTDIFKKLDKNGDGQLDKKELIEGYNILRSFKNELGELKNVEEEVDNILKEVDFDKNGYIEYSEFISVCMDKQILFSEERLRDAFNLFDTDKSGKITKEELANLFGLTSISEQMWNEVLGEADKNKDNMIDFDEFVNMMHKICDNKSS
# Sequence of Plasmodium falciparum protein kinase 6 (PK6, PF3D7_1337100) (Q8IDW1 1-305): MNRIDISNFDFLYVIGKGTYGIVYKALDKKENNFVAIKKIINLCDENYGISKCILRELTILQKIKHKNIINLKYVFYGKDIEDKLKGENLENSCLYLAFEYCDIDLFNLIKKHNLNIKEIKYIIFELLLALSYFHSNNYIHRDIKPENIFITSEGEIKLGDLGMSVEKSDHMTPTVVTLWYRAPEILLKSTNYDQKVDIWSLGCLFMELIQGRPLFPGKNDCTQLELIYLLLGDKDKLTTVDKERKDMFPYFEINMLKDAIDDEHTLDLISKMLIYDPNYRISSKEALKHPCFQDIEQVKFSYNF
# Sequence of Protein kinase 7 (PK7), Plasmodium falciparum 3D7 (PF3D7_0213400) (Q7YTF7 1-343): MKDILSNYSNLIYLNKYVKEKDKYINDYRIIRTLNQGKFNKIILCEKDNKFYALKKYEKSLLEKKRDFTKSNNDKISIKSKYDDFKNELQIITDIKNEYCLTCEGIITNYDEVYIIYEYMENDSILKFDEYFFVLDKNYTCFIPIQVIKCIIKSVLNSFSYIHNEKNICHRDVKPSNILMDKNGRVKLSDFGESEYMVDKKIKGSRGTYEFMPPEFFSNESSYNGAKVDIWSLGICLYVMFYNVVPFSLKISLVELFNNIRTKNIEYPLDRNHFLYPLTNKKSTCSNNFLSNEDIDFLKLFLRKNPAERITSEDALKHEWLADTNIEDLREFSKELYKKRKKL
# Sequence of L-lactate dehydrogenase (Plasmodium falciparum (isolate CDC / Honduras)) (Q27743 whole entry, looked up): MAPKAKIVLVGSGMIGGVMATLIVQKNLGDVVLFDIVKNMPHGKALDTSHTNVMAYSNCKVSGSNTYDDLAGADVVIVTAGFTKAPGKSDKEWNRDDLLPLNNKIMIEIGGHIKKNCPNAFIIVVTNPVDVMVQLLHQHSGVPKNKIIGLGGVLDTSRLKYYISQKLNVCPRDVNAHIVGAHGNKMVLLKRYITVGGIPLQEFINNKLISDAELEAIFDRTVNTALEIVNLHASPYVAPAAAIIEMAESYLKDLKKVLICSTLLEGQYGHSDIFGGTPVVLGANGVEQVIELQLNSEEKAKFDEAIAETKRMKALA
SMILES,growth inhibition [1],inhibition [2],inhibition [3],growth inhibition [4],outcome [5],outcome [6],outcome [7],outcome [8]
O=C(C=Cc1ccc(Cl)c(Cl)c1)NCCCCCN1CCC(CCNC(=O)c2cccc3ccccc23)CC1,-1%,17%,4%,85% (active),inactive,inactive,inactive,inactive
CCN(CC)CCCC(C)Nc1c(-c2ccc(C)cc2)cnc2ccccc12 (configuration not stated),65% (active),8%,1%,85% (active),inactive,inactive,inactive,inactive
CN1CCCN(Cc2cccc(-c3ccc(NC(=O)c4cccc(C#N)c4)cc3)c2)CC1,96% (active),27%,-6%,102% (active),inactive,inactive,inactive,inactive
COc1cc2nc(N(C)C)nc(Nc3ccc4c(cnn4Cc4ccccc4)c3)c2cc1OC,102% (active),90% (active),-4%,100% (active),inactive,inactive,inactive,inactive
Cc1ccccc1NC(=O)NC1CCN(CCCCCNC(=O)/C=C/c2ccc(Cl)c(Cl)c2)CC1,20%,13%,-6%,102% (active),inactive,inactive,inactive,inactive
CCc1ccccc1NC(=O)CN1CCN(c2ncnc3scc(-c4ccc(F)cc4)c23)CC1,62% (active),6%,-2%,83% (active),inactive,inactive,inactive,inactive
C=C[C@]1(C)C[C@@H](OC(=O)c2cncn(COC)c2=O)[C@]2(C)[C@H](C)CC[C@]3(CCC(=O)[C@H]32)[C@@H](C)[C@@H]1O,7%,-1%,-1%,96% (active),inactive,inactive,inactive,inactive
CCCCCn1c(Sc2ccc(C#N)c([N+](=O)[O-])c2)nnc1-c1cccc(Cl)c1,75% (active),4%,-2%,95% (active),inactive,inactive,inactive,inactive
O[C@@H](c1cccc(OCc2ccccc2)c1)[C@@H]1CN(CCc2ccccc2)CC[C@@]1(O)c1ccccc1,98% (active),7%,-4%,98% (active),inactive,inactive,inactive,inactive
CC(CN(C)C)Oc1ccc2[nH]c(-c3cccc(OCc4ccccc4)c3)nc2c1C#N (configuration not stated),94% (active),57% (active),-2%,101% (active),inactive,inactive,inactive,inactive
Cc1cccc2[nH]c(-c3ccc(-c4ccc(CN5CCCCC5)cc4)s3)nc12,87% (active),16%,-2%,99% (active),inactive,inactive,inactive,inactive
Cc1ccc(Nc2ccnc(Nc3ccc(C)c(F)c3)n2)cc1O,27%,4%,-4%,100% (active),inactive,inactive,inactive,inactive
CN(CCCCNC(=O)c1cc2ccccc2[nH]1)C1CC2(CCN(C(=O)OC(C)(C)C)CC2)c2ccccc21 (configuration not stated),75% (active),12%,2%,86% (active),inactive,inactive,inactive,inactive
CN1CCN(C(C(=O)NCc2cc(Cl)cc(Cl)c2)c2ccccc2-c2ccsc2)CC1 (configuration not stated),80% (active),11%,2%,95% (active),inactive,inactive,inactive,inactive
O=C(Nc1cccc(-c2cccc(-c3nc4ccc(F)cc4[nH]3)c2)c1)c1ccncc1,24%,28%,-3%,92% (active),inactive,inactive,inactive,inactive
COc1ccc2c(NN=Cc3cccnc3)ccnc2c1,26%,3%,-4%,97% (active),inactive,inactive,inactive,inactive
Oc1ccc(CC2CCCN(c3nc(NCCCOc4ccccc4-c4ccccc4)nc(N4CCNCC4)n3)C2)cc1 (configuration not stated),77% (active),56% (active),-4%,95% (active),inactive,inactive,inactive,inactive
N#Cc1cc(C(=O)c2cc(Br)ccc2O)cn(-c2cc(Cl)cc(Cl)c2)c1=O,35%,42%,-5%,98% (active),inactive,inactive,inactive,inactive
CCC(C)(C)C1CCc2nc(N)nc(N)c2C1 (configuration not stated),97% (active),71% (active),4%,95% (active),inactive,inactive,inactive,inactive
Clc1ccc(-c2cc(-c3csc(NCCN4CCCCC4)n3)on2)cc1,30%,81% (active),-9%,91% (active),inactive,inactive,inactive,inactive
COc1cc(F)c2ncc(Cl)c([C@H](O)CN3CCC(NCc4ccc5c(n4)NC(=O)CO5)CC3)c2c1,99% (active),14%,-1%,99% (active),inactive,inactive,inactive,inactive
Cc1ccccc1C1CCN(C2CCC(NC(=O)/C=C/c3c(F)ccc(F)c3F)CC2)CC1 (configuration not stated),33%,37%,1%,82% (active),inactive,inactive,inactive,inactive
COc1c(C2CCN(CCCCNC(=O)c3ccc(-c4ccc(C#N)cc4)cc3)CC2)ccc2c1C(C)(C)CCC2(C)C,86% (active),98% (active),-1%,102% (active),inactive,inactive,inactive,inactive
COc1ccc2c(NN=Cc3cccc(C)n3)cc(-c3ccccc3)nc2c1,25%,-7%,3%,97% (active),inactive,inactive,inactive,inactive
